This passage reports cell viability results from the supplement of paper PMC8866396.

One test has as its system IL-6-GFP PC-9GR. Nature of the test: cell viability (CCK-8 OD) relative to DMSO control (fraction of control); higher = more viable cells. As to conditions: compound concentration: 10 uM; treatment time: 48 h. Summed up: (§1)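 A purchased 510-compound library was screened at a final 10 μM for 48 h against PC-9 and PC-9GR lung cancer cells overexpressing IL-6-GFP via a lentiviral construct, seeded at 3000 cells/well in 96-well plates. GFP imaging was done on a parallel plate set. For viability, CCK-8 absorbance was recorded and each well's optical density was divided by that of the vehicle control well. There were two independent replicates.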

In the next test the test system is IL-6-GFP PC-9. The description is as above. Conditions: compound concentration: 10 uM; treatment time: 48 h. Summed up: as §1

Molecules are shown by their SMILES. ± gives the standard deviation of the averaged measurements.

For `C/C=C(/C(=C/C)c1ccc(O)cc1)c1ccc(O)cc1` [Dienestrol], the cell viability in the test on IL-6-GFP PC-9GR is 1.06 ± 0.025; with IL-6-GFP PC-9, 1.16 ± 0.093.
Consider `Nc1cccc2c1C(=O)N(C1CCC(=O)NC1=O)C2=O` (stereo not drawn) [Pomalidomide], for which the cell viability with IL-6-GFP PC-9GR amounted to 1.5 ± 0.33; in the test with IL-6-GFP PC-9, 1.22 ± 0.12.
The corresponding values for `CC1(C)OC2CC3C4CC(F)C5=CC(=O)C=CC5(C)C4(F)C(O)CC3(C)C2(C(=O)CO)O1` (stereo not drawn) [Fluocinolone Acetonide] are 1.26 ± 0.091 and 1 ± 0.015.
The corresponding values for `CCOC(=O)N1CCC(=C2c3ccc(Cl)cc3CCc3cccnc32)CC1` [Loratadine] are 1.12 ± 0.032 and 0.934 ± 0.18.
